Measured values published in PubChem BioAssay (Tox21).
Values joined by “and” are separate entries in the source; they are usually repeats but may differ in a detail not shown here. Identical values can stand only once. Records with an inconclusive call do not appear. More than one record can exist for a structure, and the calls need not agree. Active and inactive are the calls of the source. Calls follow the shape of the dose curve; as a rule, active = well fitted curve in the direction sought with a large enough effect in the repeat runs; inconclusive = weak or mixed curves; inactive = no such curve, though single readings can be large; an effect the other way counts as inactive or inconclusive.

Tested on: not listed separately
Assay: qHTS assay to identify aromatase inhibitors - cell viability counter screen (AID 743084);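 also: cells stimulated with testosterone during compound exposure; nearly all actives have a fitted effect of over 55% in size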
Settings: MCF-7 aro ERE viability, CellTiter-Fluor, 24 h; series mostly up to 70.3 µM; activity change, negative = cytotoxicity: at the top concentration
% is scaled to controls: 0 for no effect and ±100 for the full control effect; potency is read from the fitted curve at half-maximal effect.

SMILES	activity change, negative = cytotoxicity	Potency
N=C(N)c1ccc(OCCCOc2ccc(C(=N)N)cc2)cc1	-2.78% (inactive)	
CCCCCCCCCCCCCC=O	-6.33% [at 8.47 µM] (inactive)	
CS(=O)(=O)O	-4.33% [at 95 µM] (inactive)	
Cc1ccc(Cl)cc1Cl	21.5% (inactive)	
CN1CCN(c2cc3c(cc2F)c(=O)c(C(=O)O)cn3-c2ccc(F)cc2)CC1	6.86% (inactive)	
NC(=O)COCCN1CCN(C(c2ccccc2)c2ccc(Cl)cc2)CC1 (configuration not stated)	-17.3% (inactive)	
CC(=O)Nc1c(I)cc(I)c(C(=O)O)c1I	13.3% (inactive)	
O=C1CCCCCCCCCCCN1		inactive
Cc1c(O)cccc1O	-9.61% [at 95 µM] (inactive)	
CCOC(=O)c1c(C)n(C)c2ccc(O)cc12	0.402% (inactive)	
CO/N=C(/C(=O)N[C@@H]1C(=O)N2C(C(=O)OCOC(=O)C(C)(C)C)=C(C)CS[C@H]12)c1csc(N)n1	0.127% (inactive)	
CCN1CCC[C@H]1CNC(=O)c1c(O)c(Cl)cc(Cl)c1OC	-4.36% (inactive)	
COC(=O)C1=C(C)NC(C)=C(C(=O)OC)C1c1ccccc1[N+](=O)[O-]		inactive and 54.5 µM (active)
NC(=O)Nc1ccccc1	7.78% (inactive)	
CC(=O)OC/C=C(\C)CC/C=C(\C)CCC=C(C)C	6.06% (inactive)	
CC(=O)CC(C)C	8.76% (inactive)	
c1cnc(N2CCN(Cc3ccc4c(c3)OCO4)CC2)nc1	-5.22% (inactive)	

SMILES	activity change, negative = cytotoxicity	Potency
CCOC(=O)[C@H](CCc1ccccc1)N[C@@H](C)C(=O)N1[C@H](C(=O)O)C[C@@H]2CCC[C@@H]21	-2.6% (inactive)	
CC(C)CNCC(C)C	24.5% (inactive)	
O=C(CCCN1CCC(O)(c2cccc(C(F)(F)F)c2)CC1)c1ccc(F)cc1	-3.65% (inactive)	
NS(=O)(=O)c1cc(C(=O)O)cc(N2CCCC2)c1Oc1ccccc1	8.02% [at 32.5 µM] (inactive)	
CCOC(=O)Nc1ccc(NCc2ccc(F)cc2)nc1N		inactive
CCN(Cc1ccncc1)C(=O)C(CO)c1ccccc1 (configuration not stated)	-6.33% (inactive)	
COC(=O)[C@@H](N)Cc1ccc(O)c(O)c1		26.6 µM (active)
COC(=O)c1ccc(C)cc1C1=NC(C)(C(C)C)C(=O)N1 (configuration not stated)	-1.74% (inactive)	
C=CCS(=O)(=O)O	2.1% (inactive)	
NC(=O)c1ccc(N)cc1	18% (inactive)	
CC(C)OC(=O)c1ccccc1	11% [at 95 µM] (inactive)	
CCCCOCCOCCOCc1cc2c(cc1CCC)OCO2	6.75% (inactive)	
CCO/C([O-])=N/c1c[n+](N2CCOCC2)no1	10.3% [at 32.5 µM] (inactive)	
CC1(C)CO[C@@H](CC(=O)O)CN1	0.767% (inactive)	
CN(C)CCCN1c2ccccc2CCc2ccc(Cl)cc21		48.6 µM (active)
CC(C)(c1ccc(O)cc1)c1ccc(O)cc1	-12.7% (inactive)	
CN1CC(=O)NC1=N	-0.56% (inactive)	

Target: Aryl hydrocarbon receptor (Homo sapiens) (UniProt P35869)
Assay: qHTS assay to identify small molecule that activate the aryl hydrocarbon receptor (AhR) signaling pathway (AID 743085); also: nearly all actives have a fitted effect of over 15% in size;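 as to activation: HG2L7.5c1 human HepG2 liver cells with stably integrated DRE-driven firefly reporter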
Settings: HepG2 AhR-luc (HG2L7.5c1), luciferase, 24 h; series mostly up to 70.3 µM; activation: at the top concentration
In short: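 Steps: seed HepG2-AhR-luc cells; allow 5 h at 37C; pin-transfer test compound or vehicle; incubate 24 h at 37C; add viability dye (30 min, 37C) and read fluorescence; add luciferase substrate (30 min, RT) and read luminescence.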

Chain of Aryl hydrocarbon receptor (Homo sapiens) (P35869 whole entry, looked up): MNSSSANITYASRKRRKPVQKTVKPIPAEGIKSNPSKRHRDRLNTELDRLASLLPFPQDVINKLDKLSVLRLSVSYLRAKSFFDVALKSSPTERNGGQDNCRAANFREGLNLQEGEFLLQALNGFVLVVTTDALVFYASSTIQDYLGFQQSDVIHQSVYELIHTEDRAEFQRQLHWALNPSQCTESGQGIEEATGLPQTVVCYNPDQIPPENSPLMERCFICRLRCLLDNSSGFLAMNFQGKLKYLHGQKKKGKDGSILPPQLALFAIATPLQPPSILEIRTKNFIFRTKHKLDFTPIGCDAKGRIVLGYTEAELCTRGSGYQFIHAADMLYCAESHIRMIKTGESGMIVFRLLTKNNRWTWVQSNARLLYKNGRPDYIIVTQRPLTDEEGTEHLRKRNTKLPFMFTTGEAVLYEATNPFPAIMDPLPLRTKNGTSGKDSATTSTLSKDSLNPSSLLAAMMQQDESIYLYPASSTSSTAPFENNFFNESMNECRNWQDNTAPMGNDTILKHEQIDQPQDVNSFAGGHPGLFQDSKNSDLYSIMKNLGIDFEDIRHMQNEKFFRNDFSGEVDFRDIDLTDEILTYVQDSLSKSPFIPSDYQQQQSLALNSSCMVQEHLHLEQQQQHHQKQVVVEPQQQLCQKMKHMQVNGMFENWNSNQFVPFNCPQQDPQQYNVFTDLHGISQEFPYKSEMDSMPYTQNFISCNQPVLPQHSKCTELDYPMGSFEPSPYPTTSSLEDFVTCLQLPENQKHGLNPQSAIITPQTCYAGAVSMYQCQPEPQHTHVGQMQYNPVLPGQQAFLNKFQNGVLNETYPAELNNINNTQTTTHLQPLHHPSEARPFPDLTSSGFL

SMILES	activation	Potency
N=C(N)c1ccc(OCCCOc2ccc(C(=N)N)cc2)cc1	8.61% (inactive)	
CS(=O)(=O)O	0.259% [at 95 µM] (inactive)	
Cc1ccc(Cl)cc1Cl	-0.0028% (inactive)	
CN1CCN(c2cc3c(cc2F)c(=O)c(C(=O)O)cn3-c2ccc(F)cc2)CC1	-0.309% (inactive)	
NC(=O)COCCN1CCN(C(c2ccccc2)c2ccc(Cl)cc2)CC1 (configuration not stated)	-2.52% (inactive)	
CC(=O)Nc1c(I)cc(I)c(C(=O)O)c1I	-0.412% (inactive)	
O=C1CCCCCCCCCCCN1		inactive
CCOC(=O)c1c(C)n(C)c2ccc(O)cc12		1.68 µM (active)
CO/N=C(/C(=O)N[C@@H]1C(=O)N2C(C(=O)OCOC(=O)C(C)(C)C)=C(C)CS[C@H]12)c1csc(N)n1	1.35% (inactive)	
CCN1CCC[C@H]1CNC(=O)c1c(O)c(Cl)cc(Cl)c1OC	0.101% (inactive)	
NC(=O)Nc1ccccc1	-0.841% (inactive)	
CC(C)CNCC(C)C	-2.28% (inactive)	
O=C(CCCN1CCC(O)(c2cccc(C(F)(F)F)c2)CC1)c1ccc(F)cc1	1.41% (inactive)	
NS(=O)(=O)c1cc(C(=O)O)cc(N2CCCC2)c1Oc1ccccc1	1.05% [at 32.5 µM] (inactive)	
CCN(Cc1ccncc1)C(=O)C(CO)c1ccccc1 (configuration not stated)	-1.18% (inactive)	
COC(=O)[C@@H](N)Cc1ccc(O)c(O)c1		26.6 µM (active)
COC(=O)c1ccc(C)cc1C1=NC(C)(C(C)C)C(=O)N1 (configuration not stated)	-0.737% (inactive)	
CC(C)OC(=O)c1ccccc1	1.96% [at 95 µM] (inactive)	
CCCCOCCOCCOCc1cc2c(cc1CCC)OCO2		inactive and 18 µM (active)
CCO/C([O-])=N/c1c[n+](N2CCOCC2)no1	-0.569% [at 32.5 µM] (inactive)	
CC1(C)CO[C@@H](CC(=O)O)CN1	2.67% (inactive)	
CN(C)CCCN1c2ccccc2CCc2ccc(Cl)cc21		inactive
CC(C)(c1ccc(O)cc1)c1ccc(O)cc1		32.2 µM (active)
CN1CC(=O)NC1=N	2.11% (inactive)	

Tested on: not listed separately
Assay: qHTS assay to identify small molecule that activate the aryl hydrocarbon receptor (AhR) signaling pathway - cell viability counter screen (AID 743086); also: nearly all actives have a fitted effect of over 45% in size;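 as to viability change, negative = cytotoxic: HepG2 liver cells carrying the AhR DRE luciferase reporter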
Settings: HepG2-AhR-luc viability, CellTiter-Fluor, 24 h; series mostly up to 70.3 µM; viability change, negative = cytotoxic: at the top concentration
In short: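 HepG2-AhR-luc (HG2L7.5c1) cells, 4000/well, were preincubated 5 h at 37C, exposed to compound in qHTS format for 24 hr at 37C, then given CellTiter-Fluor for 30 min; viability was read as fluorescence in the reporter wells.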

SMILES	viability change, negative = cytotoxic	Potency
CCCCCCCCCCCCCC=O	3.67% [at 8.47 µM] (inactive)	
CS(=O)(=O)O	3.58% [at 95 µM] (inactive)	
Cc1ccc(Cl)cc1Cl	-3.16% (inactive)	
CN1CCN(c2cc3c(cc2F)c(=O)c(C(=O)O)cn3-c2ccc(F)cc2)CC1	-4.88% (inactive)	
CC(=O)Nc1c(I)cc(I)c(C(=O)O)c1I	1.64% (inactive)	
O=C1CCCCCCCCCCCN1		inactive
Cc1c(O)cccc1O	4.97% [at 95 µM] (inactive)	
CCOC(=O)c1c(C)n(C)c2ccc(O)cc12	8.37% (inactive)	
CO/N=C(/C(=O)N[C@@H]1C(=O)N2C(C(=O)OCOC(=O)C(C)(C)C)=C(C)CS[C@H]12)c1csc(N)n1	-3.05% (inactive)	
CCN1CCC[C@H]1CNC(=O)c1c(O)c(Cl)cc(Cl)c1OC	7.36% (inactive)	
COC(=O)C1=C(C)NC(C)=C(C(=O)OC)C1c1ccccc1[N+](=O)[O-]	-24.2% (inactive)	
NC(=O)Nc1ccccc1	14.3% (inactive)	
CC(=O)OC/C=C(\C)CC/C=C(\C)CCC=C(C)C	17.5% (inactive)	
CC(=O)CC(C)C	-0.412% (inactive)	
c1cnc(N2CCN(Cc3ccc4c(c3)OCO4)CC2)nc1	-0.379% (inactive)	
CCOC(=O)[C@H](CCc1ccccc1)N[C@@H](C)C(=O)N1[C@H](C(=O)O)C[C@@H]2CCC[C@@H]21	-6.96% (inactive)	
CC(C)CNCC(C)C	4.69% (inactive)	
NS(=O)(=O)c1cc(C(=O)O)cc(N2CCCC2)c1Oc1ccccc1	-2.81% [at 32.5 µM] (inactive)	
CCOC(=O)Nc1ccc(NCc2ccc(F)cc2)nc1N		inactive
CCN(Cc1ccncc1)C(=O)C(CO)c1ccccc1 (configuration not stated)	-2.16% (inactive)	
C=CCS(=O)(=O)O	-3.4% (inactive)	
NC(=O)c1ccc(N)cc1	19.1% (inactive)	
CC(C)OC(=O)c1ccccc1	5.06% [at 95 µM] (inactive)	
CCCCOCCOCCOCc1cc2c(cc1CCC)OCO2	10.7% (inactive)	
CCO/C([O-])=N/c1c[n+](N2CCOCC2)no1	13% [at 32.5 µM] (inactive)	
CC1(C)CO[C@@H](CC(=O)O)CN1	-3.15% (inactive)	
CN(C)CCCN1c2ccccc2CCc2ccc(Cl)cc21		27.3 µM (active)
CC(C)(c1ccc(O)cc1)c1ccc(O)cc1	-7% (inactive)	
CN1CC(=O)NC1=N	2.46% (inactive)	
